PubChem BioAssay (EPA / NIEHS)
Results filed as inconclusive are left out. Activity calls are given as the source filed them. Rule for the calls, unless noted: active = hit-call score of the fitted dose curve at least 0.9, where 1 is the maximum; inactive = score below 0.9.

Key:
[1] = ATG_NFI_CIS: Attagene CIS-FACTORIAL HepG2 Assay for human Nuclear Factor I (NFI) (AID 2282989); conditions: HepG2 cis-regulatory reporter, NFI response element transcription; actives raise or lower the signal
Method in brief: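 Read-out: reporter mRNA via RT-PCR plus capillary electrophoresis with fluorescence detection. Transiently transfected HepG2 (endogenous TF activity on cis promoters), 24 h compound exposure; gain or loss of signal fitted against DMSO.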

[2] = target: Myc proto-oncogene protein (Homo sapiens) (UniProt P01106); assay: ATG_Myc_CIS: Attagene CIS-FACTORIAL HepG2 Assay for human Myelocytomatosis (Myc) Proto-Oncogene Transcription Factor (AID 2282990); conditions: HepG2, Attagene cis-reporter transcription factor activity; actives raise or lower the signal
Chain of Myc proto-oncogene protein (Homo sapiens) (P01106 whole entry, looked up, the tested form may be a part): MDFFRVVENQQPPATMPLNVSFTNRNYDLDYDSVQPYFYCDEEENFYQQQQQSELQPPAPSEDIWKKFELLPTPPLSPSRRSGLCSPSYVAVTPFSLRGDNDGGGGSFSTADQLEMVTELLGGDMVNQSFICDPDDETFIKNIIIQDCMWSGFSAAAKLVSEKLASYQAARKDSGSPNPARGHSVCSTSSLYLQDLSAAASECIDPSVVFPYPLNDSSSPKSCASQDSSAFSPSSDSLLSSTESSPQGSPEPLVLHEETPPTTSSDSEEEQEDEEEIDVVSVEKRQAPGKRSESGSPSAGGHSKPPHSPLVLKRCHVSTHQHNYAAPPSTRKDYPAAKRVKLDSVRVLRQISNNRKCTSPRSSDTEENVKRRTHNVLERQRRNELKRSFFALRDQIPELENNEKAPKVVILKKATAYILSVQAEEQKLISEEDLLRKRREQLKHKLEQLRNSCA
Method in brief: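 After 24 h chemical treatment of HepG2 cells carrying multiplexed cis-regulated reporter constructs, reporter transcripts quantified by RT-PCR and capillary electrophoresis of fluorescent fragments. Gain or loss fitted against DMSO baseline.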

[3] = ATG_NF_kB_CIS: Attagene CIS-FACTORIAL HepG2 Assay for human Nuclear Factor Kappa B (NF-kB) (AID 2282991); conditions: HepG2 Attagene cis-factorial NF-kB reporter mRNA; actives raise or lower the signal
Method in brief: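 Measures mRNA induction of an NF-kB-responsive cis-element reporter in HepG2 cells transfected with multiple reporter units, sampled 24 h post-dosing; quantified by fluorescence after RT-PCR and capillary electrophoresis, fitted for activation or inhibition against DMSO.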

[4] = ATG_NRF2_ARE_CIS: Attagene CIS-FACTORIAL HepG2 Assay for human Nuclear Factor Erythroid 2 Related Factor 2 (NFR2) response to Antioxidant Response Elements (ARE) (AID 2282992); conditions: HepG2 Attagene ARE/NRF2 reporter, transcription factor activity; actives raise or lower the signal;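 for AC50: reporter mRNA level measured by RT-PCR and capillary electrophoresis fluorescence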
Method in brief: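 Fluorescence intensity of reporter-specific cDNA fragments, separated by capillary electrophoresis, reflects mRNA induction in transfected HepG2 cells at 24 h. Activity is fitted bidirectionally, DMSO serving as baseline.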

[5] = ATG_Oct_MLP_CIS: Attagene CIS-FACTORIAL HepG2 Assay for human Octamer-Binding Transcription Factor (Oct) (AID 2282993); conditions: HepG2 Attagene cis-factorial Oct reporter, mRNA; actives raise or lower the signal
Method in brief: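 Read-out: reporter mRNA via RT-PCR plus capillary electrophoresis of 6-FAM-labelled fragments. Transiently transfected HepG2, 24 h exposure, endogenous TF activity on cis elements. Gain or loss of signal fitted relative to DMSO.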

[6] = target: Cellular tumor antigen p53 (Homo sapiens) (UniProt P04637); assay: ATG_p53_CIS: Attagene CIS-FACTORIAL HepG2 Assay for human p53 Transcription Factor (AID 2282994); conditions: HepG2 p53 cis-element reporter, Attagene mRNA; actives raise or lower the signal
Chain of Cellular tumor antigen p53 (Homo sapiens) (P04637 whole entry, looked up): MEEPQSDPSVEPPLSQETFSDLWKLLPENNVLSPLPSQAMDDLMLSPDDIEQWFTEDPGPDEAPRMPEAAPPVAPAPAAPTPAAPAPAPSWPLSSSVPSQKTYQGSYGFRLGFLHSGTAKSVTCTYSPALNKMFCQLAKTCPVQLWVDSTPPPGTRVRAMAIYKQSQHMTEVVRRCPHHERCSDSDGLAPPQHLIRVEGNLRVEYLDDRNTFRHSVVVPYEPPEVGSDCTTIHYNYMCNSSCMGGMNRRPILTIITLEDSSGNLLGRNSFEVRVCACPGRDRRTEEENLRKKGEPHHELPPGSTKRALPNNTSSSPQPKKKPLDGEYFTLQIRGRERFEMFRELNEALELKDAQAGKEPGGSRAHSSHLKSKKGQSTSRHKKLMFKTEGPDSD
Method in brief: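 Transiently transfected HepG2 (multiple cis reporter transcription units); exposure 24 h; reporter RNA via RT-PCR, 6-FAM extension, 2 h HpaI digest at 37 C, CE detection; DMSO baseline.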

[7] = BSK_3C_TissueFactor: BioMAP Diversity Plus: 3C Assay for Tissue Factor Biomarker Activity (AID 2282997); conditions: BioMAP 3C HUVEC, tissue factor biomarker readout; actives raise or lower the signal
Method in brief: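 In this endothelial system, HUVEC are treated for 24 h and Tissue Factor is assessed by ELISA, normalised to DMSO.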

[8] = BSK_3C_uPAR: BioMAP Diversity Plus: 3C Assay for Urokinase-type plasminogen activator receptor (uPAR) Biomarker Activity (AID 2282998); conditions: BioMAP 3C HUVEC, uPAR biomarker ELISA; actives raise or lower the signal
Method in brief: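 HUVEC primary cells; 24 h post-dose; uPAR by ELISA; gain or loss of signal fitted bidirectionally vs DMSO baseline.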

[9] = BSK_3C_VCAM1: BioMAP Diversity Plus: 3C Assay for Vascular cell adhesion molecule 1 (VCAM1) Biomarker Activity (AID 2282999); conditions: BioMAP 3C HUVEC, VCAM1 ELISA, cytokine-stimulated; actives raise or lower the signal
Method in brief: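 Activity fitted in both directions relative to DMSO, with ELISA measurement of the surface marker on primary HUVEC (3C) at 24 h post-treatment; parallel SRB staining (0.1% SRB, TCA-fixed, 560 nm) flagged overt cytotoxicity.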

[10] = BSK_4H_Eotaxin3: BioMAP Diversity Plus: 4H Assay for Eotaxin 3 Biomarker Activity (AID 2283000); conditions: primary human endothelial cells (HUVEC); actives raise or lower the signal
Method in brief: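 ELISA quantitation of CCL26 (Eotaxin-3) protein from chemically dosed human vascular endothelial cells at 24 h; increases and decreases both scored relative to DMSO-treated baseline.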

[11] = read-out: Intercellular Adhesion Molecule 1 (ICAM1), ICAM1 (gene 3383); assay: BSK_3C_ICAM1: BioMAP Diversity Plus: 3C Assay for Intercellular Adhesion Molecule 1 (ICAM1) Biomarker Activity (AID 2283003); conditions: primary human endothelial cells (HUVEC); actives raise or lower the signal
Method in brief: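 ELISA readout of ICAM1 in human umbilical vein endothelial cells in the 3C system, taken 24 h post-dose. Gain or loss of signal versus DMSO was fitted in both directions, with SRB total-protein staining run in parallel.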

[12] = BSK_3C_Proliferation: Cell Proliferation Assessment in the BioMAP Diversity Plus: 3C Assay (AID 2283006); conditions: primary human endothelial cells (HUVEC);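 for AC50: potency may reflect either rise or fall in cell number versus DMSO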
Method in brief: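 Proliferation as total protein: sulforhodamine B (0.1%) stain of TCA-fixed subconfluent human umbilical vein endothelial cells, absorbance 560 nm, 48 h after dosing. Activity fitted in both directions against DMSO baseline.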

[13] = target: human Peroxisome Proliferator-activated Receptor alpha (PPARa), PPARA (gene 5465) (UniProt Q07869); assay: ATG_PPARa_TRANS: Attagene TRANS-FACTORIAL HepG2 Assay for human Peroxisome Proliferator-activated Receptor alpha (PPARa) (AID 2283001; active = hit-call score of the fitted dose curve at least 0.9, where 1 is the maximum)
Chain of human Peroxisome Proliferator-activated Receptor alpha (PPARa), PPARA (gene 5465) (Q07869 whole entry, looked up, the tested form may be a part): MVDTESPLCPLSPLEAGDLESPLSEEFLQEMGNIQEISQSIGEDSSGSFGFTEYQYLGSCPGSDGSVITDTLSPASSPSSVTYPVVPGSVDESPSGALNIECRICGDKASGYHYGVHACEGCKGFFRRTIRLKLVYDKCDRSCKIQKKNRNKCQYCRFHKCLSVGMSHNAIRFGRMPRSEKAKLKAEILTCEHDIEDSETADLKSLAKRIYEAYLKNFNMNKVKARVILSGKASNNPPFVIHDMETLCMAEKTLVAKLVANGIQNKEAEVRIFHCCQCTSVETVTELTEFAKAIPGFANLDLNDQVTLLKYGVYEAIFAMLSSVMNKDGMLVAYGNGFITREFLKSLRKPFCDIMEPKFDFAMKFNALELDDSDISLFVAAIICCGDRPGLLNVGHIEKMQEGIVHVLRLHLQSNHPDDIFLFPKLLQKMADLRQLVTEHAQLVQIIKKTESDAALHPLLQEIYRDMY
Method in brief: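 Reporter transcripts quantified by RT-PCR plus capillary electrophoresis after 24 h treatment, fitted upward relative to DMSO. Cells: human HepG2 transiently carrying multiple GAL4-UAS reporter units driven by NR-Gal4 chimeras.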

[14] = target: human Peroxisome Proliferator-activated Receptor delta (PPARd), PPARD (gene 5467) (UniProt Q03181); assay: ATG_PPARd_TRANS: Attagene TRANS-FACTORIAL HepG2 Assay for human Peroxisome Proliferator-activated Receptor delta (PPARd) (AID 2283002; active = hit-call score of the fitted dose curve at least 0.9, where 1 is the maximum)
Chain of human Peroxisome Proliferator-activated Receptor delta (PPARd), PPARD (gene 5467) (Q03181 whole entry, looked up, the tested form may be a part): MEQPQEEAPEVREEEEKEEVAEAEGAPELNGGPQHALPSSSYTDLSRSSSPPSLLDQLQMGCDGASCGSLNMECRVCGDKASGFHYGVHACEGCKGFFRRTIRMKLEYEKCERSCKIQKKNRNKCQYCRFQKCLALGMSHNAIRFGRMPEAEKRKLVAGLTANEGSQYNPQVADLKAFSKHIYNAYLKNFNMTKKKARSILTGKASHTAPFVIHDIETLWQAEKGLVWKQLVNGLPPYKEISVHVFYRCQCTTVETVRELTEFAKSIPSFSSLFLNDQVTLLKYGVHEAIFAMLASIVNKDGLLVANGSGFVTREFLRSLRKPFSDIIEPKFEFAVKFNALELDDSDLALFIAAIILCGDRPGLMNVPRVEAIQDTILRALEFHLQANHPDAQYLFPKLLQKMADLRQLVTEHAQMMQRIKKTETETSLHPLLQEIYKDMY
Method in brief: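 Read-out is induced reporter mRNA, quantified by RT-PCR with fluorescent labelling and capillary electrophoresis after 24 h dosing. Cells are HepG2 transiently carrying multiple GAL4-UAS reporter units driven by exogenous NR-GAL4 chimeras; DMSO serves as baseline.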

[15] = target: Peroxisome proliferator-activated receptor gamma (Homo sapiens) (UniProt P37231); assay: ATG_PPARg_TRANS: Attagene TRANS-FACTORIAL HepG2 Assay for human Peroxisome Proliferator-activated Receptor-gamma (PPARg) (AID 2283007; active = hit-call score of the fitted dose curve at least 0.9, where 1 is the maximum)
Chain of Peroxisome proliferator-activated receptor gamma (Homo sapiens) (P37231 whole entry, looked up, the tested form may be a part): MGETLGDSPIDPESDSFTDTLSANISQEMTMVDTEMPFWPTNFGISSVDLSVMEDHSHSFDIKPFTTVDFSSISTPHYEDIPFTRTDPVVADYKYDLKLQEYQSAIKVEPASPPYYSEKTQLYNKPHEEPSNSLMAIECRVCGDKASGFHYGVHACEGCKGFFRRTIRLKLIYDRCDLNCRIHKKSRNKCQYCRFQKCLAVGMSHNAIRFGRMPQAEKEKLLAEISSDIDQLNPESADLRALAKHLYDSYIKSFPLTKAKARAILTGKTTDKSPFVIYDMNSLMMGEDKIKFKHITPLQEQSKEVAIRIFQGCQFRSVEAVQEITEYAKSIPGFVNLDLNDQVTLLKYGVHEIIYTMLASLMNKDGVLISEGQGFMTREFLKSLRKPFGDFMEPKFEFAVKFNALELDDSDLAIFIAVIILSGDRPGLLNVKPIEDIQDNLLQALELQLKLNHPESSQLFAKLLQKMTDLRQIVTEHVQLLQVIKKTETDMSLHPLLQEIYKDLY
Method in brief: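 Gain-of-signal endpoint relative to DMSO, derived from reporter mRNA levels quantified by RT-PCR and capillary electrophoresis. Cells were HepG2 transiently expressing a chimeric NR-Gal4 construct with GAL4-UAS reporters, exposed to chemicals for 24 h.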

[16] = target: Nuclear receptor subfamily 1 group I member 2 (Homo sapiens) (UniProt O75469); assay: ATG_PXR_TRANS: Attagene TRANS-FACTORIAL HepG2 Assay for human Pregnane X Receptor (PXR) (AID 2283008; active = hit-call score of the fitted dose curve at least 0.9, where 1 is the maximum)
Chain of Nuclear receptor subfamily 1 group I member 2 (Homo sapiens) (O75469 whole entry, looked up, the tested form may be a part): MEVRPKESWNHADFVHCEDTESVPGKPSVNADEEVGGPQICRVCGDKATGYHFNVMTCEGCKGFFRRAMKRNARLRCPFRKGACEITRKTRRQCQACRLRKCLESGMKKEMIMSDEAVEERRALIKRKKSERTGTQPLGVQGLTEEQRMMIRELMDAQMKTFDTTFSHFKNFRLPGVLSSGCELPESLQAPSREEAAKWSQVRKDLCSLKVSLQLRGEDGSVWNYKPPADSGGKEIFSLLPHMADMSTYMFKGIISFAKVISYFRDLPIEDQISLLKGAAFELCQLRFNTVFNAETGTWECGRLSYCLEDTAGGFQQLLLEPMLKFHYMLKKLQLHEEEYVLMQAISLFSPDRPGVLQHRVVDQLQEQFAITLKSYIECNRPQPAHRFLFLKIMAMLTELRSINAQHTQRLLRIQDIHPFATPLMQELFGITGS
Method in brief: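 Transient HepG2 transfectants carrying multiplexed reporter transcription units; PXR activity read through a Gal4 chimera. 24 h exposure. RT-PCR/CE fluorescence; upward curve fit referenced to DMSO.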

[17] = target: human RAR-related Orphan Receptor beta (RORb), RORB (gene 6096) (UniProt Q92753); assay: ATG_RORb_TRANS: Attagene TRANS-FACTORIAL HepG2 Assay for human RAR-related Orphan Receptor beta (RORb) (AID 2283010; active = hit-call score of the fitted dose curve at least 0.9, where 1 is the maximum)
Chain of human RAR-related Orphan Receptor beta (RORb), RORB (gene 6096) (Q92753 whole entry, looked up, the tested form may be a part): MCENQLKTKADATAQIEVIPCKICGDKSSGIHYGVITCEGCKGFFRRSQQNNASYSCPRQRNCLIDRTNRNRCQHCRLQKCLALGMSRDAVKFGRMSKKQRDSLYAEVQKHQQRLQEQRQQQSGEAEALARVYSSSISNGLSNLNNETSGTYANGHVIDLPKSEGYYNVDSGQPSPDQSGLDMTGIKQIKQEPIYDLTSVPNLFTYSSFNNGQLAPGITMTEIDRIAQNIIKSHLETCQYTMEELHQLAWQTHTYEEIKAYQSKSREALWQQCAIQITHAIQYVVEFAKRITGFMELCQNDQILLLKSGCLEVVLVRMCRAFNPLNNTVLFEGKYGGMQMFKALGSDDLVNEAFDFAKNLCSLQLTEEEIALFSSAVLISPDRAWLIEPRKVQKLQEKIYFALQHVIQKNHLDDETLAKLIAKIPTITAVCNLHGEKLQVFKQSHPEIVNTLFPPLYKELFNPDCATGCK
Method in brief: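 Read-out is reporter mRNA induction, quantified by RT-PCR with fluorescent capillary electrophoresis, 24 h post-dose in transiently transfected HepG2 expressing exogenous NR-Gal4 chimera. Activity fitted upward versus DMSO.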

Measured: AC50

CCCCCCCCCCCCCCCCCC(=O)OCC(CC)CCCC (stereo unspecified)
not listed: [13] | [14] | [15] | [16] | [17]
inactive: all other assays above

O=Cc1ccc(Cl)c([N+](=O)[O-])c1
active: [1] 160 µM | [2] 100 µM | [4] 179 µM | [6] 54.5 µM | [15] 100 µM
inactive: [3] | [5] | [13] | [14]

C=C(C)C(=O)O[C@H]1C[C@@H]2CC[C@@]1(C)C2(C)C
active: [4] 72.1 µM | [6] 145 µM | [8] 13.5 µM | [9] 26.6 µM | [10] 9.05 µM | [11] 28.8 µM | [12] 8.38 µM | [16] 31.6 µM
inactive: [1] | [2] | [3] | [5] | [13] | [14] | [15] | [17]

NC(=O)c1ccccc1Cl
inactive: [2] | [3] | [13] | [14] | [15]
active: [1] 61.6 µM | [4] 25.8 µM | [5] 55.1 µM | [6] 143 µM

O=C(OCc1ccccc1)C(=O)OCc1ccccc1
inactive: [1] | [2] | [3] | [4] | [5] | [6] | [13] | [14] | [15]

CC(=O)O[C@]1(C(C)=O)CC[C@H]2[C@@H]3C[C@H](C)C4=CC(=O)CC[C@]4(C)[C@H]3CC[C@@]21C
active: [3] 20 µM | [4] 65.1 µM | [6] 34.9 µM | [15] 21.9 µM
not listed: [7] | [13] | [14] | [17]
inactive: all other assays above

BrC1CCC(Br)C(Br)CCC(Br)C(Br)CCC1Br (stereo unspecified)
inactive: [2] | [3] | [6] | [11] | [15]
active: [1] 46 µM | [4] 23.1 µM | [5] 58.6 µM | [8] 3.22 µM | [9] 4.6 µM | [10] 3.25 µM | [12] 4.72 µM | [16] 2.86 µM

O=P(c1ccccc1)(c1ccccc1)c1ccccc1
active: [16] 0.325 µM
not listed: [7] | [13] | [14] | [15] | [17]
inactive: all other assays above

C[C@H]1C[C@@H]2[C@H]([C@@H](O)C[C@@]3(C)[C@H]2CC[C@]3(O)C(=O)CO)[C@@]2(C)C=CC(=O)C=C12
active: [4] 26.7 µM
not listed: [7] | [15] | [17]
inactive: all other assays above

Nc1cc([N+](=O)[O-])ccc1Cl
active: [4] 62.5 µM | [15] 49.8 µM
not listed: [7] | [14] | [17]
inactive: all other assays above
